# How the values were obtained:
# [1] = tested on: Human papillomavirus type 1a protein E7 (residues 44-93); experiment: small molecules binding HPV E7 44-93 – biochemical, small-molecule microarray, residues 44-93, 635 nm fluorescence, primary screen (AID 1108); details: fluorescence 635 nm, higher = more signal;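 also: E7 fragment applied at 1 µg/mL in TBST for 1 h at 4 C; score combines spot fluorescence with its signal to noise ratio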
# [2] = hepatitis C replication reporter changes, two-sided – Huh7 cells, luciferase reporter, HCV replication inhibitor project, primary screen (AID 1109); details: Huh7 HCV replicon luciferase reporter, 48 h; higher = more signal;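 also: huh7 hepatoma cells harbouring a luciferase neomycin HCV replicon reporter; luciferase luminescence as measure of HCV replicon replication; test concentration not given here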
# [3] = biological target: Left-right determination factor 2 (Homo sapiens) (UniProt O00292); experiment: small molecules binding LEFTY2 protein – biochemical, small-molecule microarray, 635 nm fluorescence scan, primary screen (AID 1110); details: higher = more signal
# [4] = biological target: Calmodulin-1 (Homo sapiens) (UniProt P0DP23); experiment: small molecules binding calmodulin-1 with EGTA – biochemical, small-molecule microarray, Cy5-labelled CALM1, profiling panel (AID 1111); details: Cy5-CALM1 binding fluorescence, higher = more signal;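 also: labelled calmodulin applied in Tris saline Tween buffer holding calcium plus EGTA and DTT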
# [5] = biological target: Calmodulin-1 (Homo sapiens) (UniProt P0DP23); experiment: small molecules binding Ca-loaded calmodulin-1 – biochemical, small-molecule microarray, Cy5-labelled CALM1, plus calcium, artefact control for SMM control-protein annotation, profiling panel (AID 1112); details: Cy5-CALM1 binding fluorescence, higher = more signal;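 also: score merges spot fluorescence with signal to noise from triplicate slides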
# [6] = probe aWnt5a binding to arrayed compounds – biochemical, biotinylated probe, 635/667 nm fluorescence, primary screen (AID 1113); details: small-molecule microarray, higher = more signal;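 also: score merges 667 nm fluorescence intensity with signal-to-noise per printed feature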
# [7] = probe aShh binding to arrayed compounds – biochemical, biotinylated probe, 635/667 nm fluorescence, primary screen (AID 1114); details: small-molecule microarray, higher = more signal;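 also: probe is biotin-labelled aShh protein from a stem cell growth factor screen; measures binding of labelled protein to compounds printed on the slide; score merges feature fluorescence at 667 nm with signal-to-noise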
# [8] = probe aNog binding to arrayed compounds – biochemical, biotinylated probe, 635/667 nm fluorescence, primary screen (AID 1115); details: small-molecule microarray, higher = more signal;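 also: probe is biotinylated aNog protein used at 0.15 µg/mL for 1 h at 4 C; z-score combines 667 nm fluorescence of each spot with its signal to noise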
# [9] = biological target: Torsin-1A-interacting protein 1 (Homo sapiens) (UniProt Q5JTV8); experiment: compound microarray binding of lysate hLAP1 – cell lysate, small-molecule microarray, COS7 lysate, 635/667 nm fluorescence, primary screen (AID 1116); details: 635 nm fluorescence, higher = more signal
# [10] = biological target: Alpha-bungarotoxin (Bungarus multicinctus) (UniProt P60615); experiment: compounds binding labelled alpha-BTX control protein – biochemical, small-molecule microarray, Alexa647 label, 635/667 nm fluorescence, artefact control for SMM control protein annotation, profiling panel (AID 1117); details: alpha-BTX-A647 binding fluorescence, higher = more signal
# Sequence of Alpha-bungarotoxin (Bungarus multicinctus) (P60615 whole entry, looked up): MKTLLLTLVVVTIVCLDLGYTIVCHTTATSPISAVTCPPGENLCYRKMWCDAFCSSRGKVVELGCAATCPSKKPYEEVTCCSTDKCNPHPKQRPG
# Sequence of Torsin-1A-interacting protein 1 (Homo sapiens) (Q5JTV8 whole entry, looked up): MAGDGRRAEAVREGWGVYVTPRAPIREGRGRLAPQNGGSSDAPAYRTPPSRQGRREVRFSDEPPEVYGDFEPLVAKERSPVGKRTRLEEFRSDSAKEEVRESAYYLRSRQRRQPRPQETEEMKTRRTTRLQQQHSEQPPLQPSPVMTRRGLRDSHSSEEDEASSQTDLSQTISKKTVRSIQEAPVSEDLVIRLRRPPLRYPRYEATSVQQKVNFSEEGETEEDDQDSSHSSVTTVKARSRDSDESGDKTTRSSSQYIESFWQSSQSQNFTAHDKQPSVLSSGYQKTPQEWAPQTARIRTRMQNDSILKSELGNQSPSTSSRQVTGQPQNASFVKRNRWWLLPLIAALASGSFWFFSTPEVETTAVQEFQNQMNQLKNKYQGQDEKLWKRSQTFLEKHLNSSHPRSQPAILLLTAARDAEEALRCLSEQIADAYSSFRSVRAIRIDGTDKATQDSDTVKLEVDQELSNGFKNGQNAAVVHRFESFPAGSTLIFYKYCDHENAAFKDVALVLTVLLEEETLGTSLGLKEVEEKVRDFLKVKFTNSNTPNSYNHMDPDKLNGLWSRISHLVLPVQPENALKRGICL
# Sequence of Left-right determination factor 2 (Homo sapiens) (O00292 whole entry, looked up): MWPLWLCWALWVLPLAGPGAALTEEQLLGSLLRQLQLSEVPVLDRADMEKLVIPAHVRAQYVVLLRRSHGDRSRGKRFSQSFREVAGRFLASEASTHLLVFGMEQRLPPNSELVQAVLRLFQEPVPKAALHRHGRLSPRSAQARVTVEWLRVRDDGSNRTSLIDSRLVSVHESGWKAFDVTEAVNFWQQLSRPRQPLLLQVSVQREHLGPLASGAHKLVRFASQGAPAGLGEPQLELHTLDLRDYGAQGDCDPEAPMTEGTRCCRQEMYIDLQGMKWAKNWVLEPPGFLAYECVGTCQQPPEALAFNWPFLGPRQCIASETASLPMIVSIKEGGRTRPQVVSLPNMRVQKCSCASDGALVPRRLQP
SMILES,composite z-score [1],z-score [2],composite z-score [3],composite z-score [4],composite z-score [5],composite z-score [6],composite z-score [7],composite z-score [8],composite z-score [9],composite z-score [10]
C=CCC(OC(C)=O)[C@@H]1[C@@H](N(Cc2ccc(-c3ccccc3)cc2)C(=O)c2cccc3ccccc23)c2cc(OCCCO)ccc2N1C(=O)Cc1ccc(OC)cc1 (stereo not given in full),-0.69,-0.235,-0.526,-0.424,0.618,-0.0405,-0.0293,-0.202,-0.278,0.313
CCOc1cc(C(O)C2C=CC3C(=O)N(c4ccccc4)C(=O)C3N2Nc2ccccc2F)ccc1O (stereo not given),0.357,-0.299,-0.325,0.182,0.479,0.302,0.536,1.71,-0.321,0.762
COCCOC(=O)N1C(=O)[C@@]2(c3cc(C#CCC(C(=O)OC)C(=O)OC)ccc31)[C@H](C(=O)Nc1nc3ccccc3s1)[C@H]1C(=O)O[C@H](c3ccccc3)[C@H](c3ccccc3)N1[C@@H]2c1ccc(O)cc1,1.42,-0.146,1.31,0.975,-0.0869,-0.0044,-0.043,0.459,0.706,1.63
COCCOC(=O)N1C(=O)[C@@]2(c3cc(C#CCCO)ccc31)[C@H](c1ccc(OCCO)cc1)N1[C@H](c3ccccc3)[C@H](c3ccccc3)OC(=O)[C@H]1[C@@H]2C(=O)N1CCCCCCC1,0.371,-0.882,1.39,1.99,0.953,0.779,0.599,0.952,3.39,2.3
CCCCN1CC=CC23O[C@@H]4/C=C\CCCOC(=O)C4[C@H]2C(=O)N(C(CO)C(C)C)[C@@H]3C1=O (stereo not given in full),-0.0052,-0.134,0.272,-0.11,-0.0085,-0.0482,0.0469,-0.51,0.0974,-0.838
COc1ccc(C(=O)Nc2cccc(CN3C(=O)[C@]4(O[C@H](CC(=O)N5Cc6ccccc6C[C@H]5CO)[C@@H]([Si](C)(C)c5ccc(OC)cc5)[C@@H]4C)c4ccccc43)c2)cc1,1.23,-3.44,1.05,0.219,-0.763,0.0194,0.0639,0.0811,0.711,1.12
Cc1ccc(C(C)CC(O)C2C=CC3C(=O)N(C)C(=O)C3N2Nc2ccccc2)o1 (stereo not given),1.4,-0.955,0.79,0.0895,-0.0452,-0.0057,-0.0769,-0.213,0.163,0.6
COC(=O)[C@H](Cc1ccc(O)cc1)N[C@@H](/C=C/C1CC1)[C@H](O)Cc1ccccc1,-0.367,-1.06,-0.0158,-0.851,-0.929,-0.15,-0.214,-0.321,0.108,-0.22
C=C(COC)C(=O)CC[C@@H](OC(=O)c1ccccc1-c1ccccc1C(=O)O)c1ccc(OCCO)cc1,-0.0675,-1.88,0.079,-0.601,-0.942,-0.145,-0.304,0.338,1.21,-0.0978
CN(C)CCCC[C@@H]1NC(=O)[C@@H]2C[C@H](C(=O)NCCCCCN)[C@H](c3cccc(OCCO)c3)N2C1=O,1.11,0.663,0.64,1.77,0.717,-0.174,-0.16,-0.301,1.05,0.293
COC(=O)[C@@]1(Cc2ccc(OC)cc2)[C@H]2c3cc(C(=O)N4CCCC4)n(Cc4c(CO)[nH]cc(C)c4=O)c3C[C@H]2CN1C(=O)c1ccccc1,-0.78,-1.4,-0.181,2.05,0.593,0.0328,-0.156,0.947,2.32,0.12
O=C(NCc1ccccc1)[C@@H]1c2ccccc2C(=O)N(Cc2ccc(OC(F)(F)F)cc2)[C@H]1c1ccc(CO)cc1,0.259,-1.1,-0.725,-0.437,0.284,-0.0735,-0.0813,0.868,1.15,-0.0863
COc1ccc([Si](C)(C)[C@@H]2[C@@H](CC(=O)N3Cc4ccccc4C[C@H]3CO)O[C@]3(C(=O)N(Cc4ccc(N5CCOC5=O)cc4)c4ccccc43)[C@H]2C)cc1,0.225,-3.78,0.874,-0.422,-0.497,-0.119,0.0639,-0.339,1.86,1.42
COc1ccc(CCNC(=O)[C@@H]2c3ccccc3C(=O)N(Cc3ccccc3OC)[C@H]2c2ccc(CO)cc2)cc1,1.16,-1.27,-0.321,0.527,-0.103,-0.0398,-0.423,0.938,0.966,0.75
CO[C@H]1O[C@H](CO)[C@@H](OC(=O)Nc2ccccc2-c2ccccc2)[C@H](OC(=O)Nc2ccccc2)[C@H]1OC(=O)Nc1ccccc1,0.922,-2.49,0.732,1.27,-0.144,0.169,0.269,0.225,1.07,1.64
CCOC(=O)C1=CCC(c2cc3ccccc3[nH]2)N(CCN2CC(C(=O)OCC)=CCC2c2cc3ccccc3[nH]2)C1 (stereo not given),1.34,-1.87,0.0083,0.884,-0.608,-0.0203,0.0639,0.302,0.0389,0.927
NCCCCCCNC(=O)[C@@H]1C[C@@H]2C(=O)N3CCC[C@H]3C(=O)N2[C@@H]1c1cccc(OCCO)c1,-0.0954,0.116,0.738,0.263,-0.334,-0.0286,-0.0035,-0.366,0.572,1.01

SMILES,composite z-score [1],z-score [2],composite z-score [3],composite z-score [4],composite z-score [5],composite z-score [6],composite z-score [7],composite z-score [8],composite z-score [9],composite z-score [10]
O=C1O[C@@H](c2ccccc2)[C@@H](c2ccccc2)N2[C@@H](c3ccc(OCCO)cc3)[C@]3(C(=O)Nc4ccc(C#CC5(O)CCCCCC5)cc43)[C@@H](C(=O)Nc3nc4ccccc4s3)[C@H]12,1.44,-2.29,0.755,1.6,0.646,0.0775,0.156,0.516,1.34,1.41
C[C@@H]1ON(c2ccc(I)cc2)[C@H](c2cccc(NC(=O)OCC3c4ccccc4-c4ccccc43)c2)[C@H]1C(=O)N1C(=O)OC[C@H]1Cc1ccccc1,0.531,-0.31,0.678,0.224,-0.435,-0.142,-0.0866,-0.285,0.246,-0.0652
CC1CC/C=C\[C@H]2OC34C=CCN(Cn5nnc6ccccc65)C(=O)[C@H]3N(CCCCCCO)C(=O)[C@@H]4C2C(=O)O1 (stereo not given in full),-0.0257,0.0151,-1.7,0.259,0.659,-0.232,-0.0709,0.0021,0.145,-0.551
CC(C)(C)OC(=O)CC[C@]1(C(=O)NCC(O)CO)N=C(c2ccc(OCCCO)cc2)O[C@H]1c1ccccc1N=[N+]=[N-] (stereo not given in full),0.438,1.18,0.0607,1.28,0.434,0.0775,-0.221,1.36,2.06,0.931
CN1C(=O)C2C(C3CC3)C=C3CN(Cc4cccc(Cl)c4)[C@@H]([C@@H](O)Cc4ccccc4)C3C2C1=O (stereo not given in full),1.36,-1.6,0.526,0.283,-0.469,-0.244,-0.462,-0.332,0.648,1.04
CC(C)N1C(=O)c2ccccc2[C@@H](C(=O)NCC(F)(F)F)[C@@H]1c1ccc(CO)cc1,0.124,0.568,0.0101,-0.257,-0.224,-0.0334,-0.0626,0.128,0.287,-0.143
C[N+](C)(C)CCCC[C@@H]1NC(=O)[C@H]2C[C@@H](C(=O)NCCCCCNC(=O)CS)[C@@H](c3cccc(OCCO)c3)N2C1=O,-0.0364,-0.709,-0.259,-0.0728,0.297,-0.103,-0.0626,-0.234,0.707,-0.307
CCCc1cc2c(n1CCc1ccc(Cl)cc1)C(C)C1CN(C(=O)c3ccccc3)C(C)(C(=O)OC)C21 (stereo not given),0.274,-2.1,-0.338,2.48,1.28,0.16,0.241,1.24,1.53,2.19
CN1C(=O)C2C=CC(C(O)c3ccc(-c4ccccc4)s3)N(NC(=O)OC(C)(C)C)C2C1=O (stereo not given),0.399,-0.204,0.285,2.28,0.902,0.055,-0.279,1.38,1.52,1.62
CC[C@@H]1C=C(C(=O)O)[C@H](c2ccc(OC)cc2)N1S(=O)(=O)c1ccc(C)cc1,-0.875,-0.619,-0.495,0.15,0.0583,-0.154,-0.221,-0.209,0.076,0.0708
O=C1C=C(c2ccccc2)C(=O)C2=C1CC([C@H]1Oc3ccccc3S(=O)(=O)N3CCC[C@@H]13)=CC2,0.529,-3.98,0.0208,0.042,-0.207,-0.124,-0.304,-0.172,0.0279,0.0221
CCOC(=O)C[C@H]1[C@H](OC(=O)c2cc3ccccc3oc2=O)[C@@H](NC(=O)CC(C)C)c2cc(OCCCO)ccc2N1C(=O)Cc1ccc(OC)cc1,0.653,-0.0665,0.455,-0.0388,-0.61,-0.16,-0.206,-0.238,0.571,-0.472
COc1ccc(C(=O)Nc2ccc3c(c2)[C@@]2(O[C@H](CCO)[C@@H]([Si](C)(C)c4ccc(OC)cc4)[C@@H]2C)C(=O)N3Cc2ccccc2)cc1,1.28,-5.23,0.219,0.397,0.238,-0.0599,-0.0782,0.56,0.518,0.399
COCCOC(=O)N1C(=O)[C@@]2(c3cc(C#CCC(C(=O)OC)C(=O)OC)ccc31)[C@H](C(N)=O)[C@H]1C(=O)O[C@H](c3ccccc3)[C@H](c3ccccc3)N1[C@@H]2c1ccc(O)cc1,1.42,-2.77,0.713,1.01,0.0194,0.0179,0.0328,-0.543,1.08,1.61
CO[C@H]1O[C@H](CO)[C@@H](OC(=O)Nc2ccccc2)[C@H](OC(=O)Nc2ccccc2)[C@H]1OC(=O)Nc1ccccc1,1.5,-2.73,-0.0522,1.34,-0.12,0.0519,-0.0709,-0.273,1.75,1.05
C=CCOC(=O)[C@@H]1[C@H]2C(=O)O[C@H](c3ccccc3)[C@H](c3ccccc3)N2[C@H](c2ccc(OCCOC(=O)[C@H]3C[C@H]4C(=O)N[C@@H](CCCCN(C)C)C(=O)N4[C@H]3c3ccc(O)cc3)cc2)[C@@]12C(=O)Nc1ccc(I)cc12,1.06,-3.31,1.17,-0.842,-0.972,0.0317,-0.0578,0.219,1.31,1.51
